Columns and labels:
Experiment in all cases: PBM binding z-score (relative to random genomic background probes); higher = stronger binding; sequences stand for … in GC…GCGATTGACAGCGTAGAATGAAGG
[1] = system: PPARg:RXRa DBDmut IVT, anti-RXR (DBD mutation: RXRa K156A/R161A, NR concentration 270 nM, RXRa partner concentration 90 nM)
Method in brief: (§1)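 Custom Agilent 4×180K protein-binding microarrays carried double-stranded probes. Their 34-nt variable regions held direct-repeat seeds, single-nucleotide variants, half-site ablations and random human genomic background sequences. Arrays were incubated 1 h with ligand-free nuclear receptor dimers in PBS pH 7.4, 2% milk, 0.02% Triton X-100, 1 mM DTT, 0.2 mg/mL BSA and 0.4 mg/ml salmon testes DNA. Antibodies against each partner (one per run) detected binding, and scanned fluorescence was regression-normalized. Binding z-scores use random background probes as reference.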

[2] = system: PPARg:RXRa IVT, anti-PPARg (NR concentration 270 nM, RXRa partner concentration 90 nM)
Method in brief: as §1

[3] = system: PPARg DBDmut:RXRa IVT, anti-PPARg (DBD mutation: PPARg1 K132A/R137A, NR concentration 270 nM, RXRa partner concentration 90 nM)
Method in brief: as §1

[4] = system: PPARg DBDmut IVT, anti-PPARg (DBD mutation: PPARg1 K132A/R137A, NR concentration 270 nM)
Method in brief: as §1

[5] = system: PPARg homodimer (NR concentration 180 nM)
Method in brief: as §1

[6] = system: PXR:RXRa (NR concentration 270 nM, RXRa partner concentration 90 nM)
Method in brief: as §1

[7] = system: PXR homodimer (NR concentration 270 nM)
Method in brief: as §1

[8] = system: RARa:RXR (NR concentration 270 nM, RXRa partner concentration 90 nM)
Method in brief: as §1

[9] = system: RARa homodimer (NR concentration 270 nM)
Method in brief: as §1

[10] = system: RARb:RXRa (NR concentration 270 nM, RXRa partner concentration 90 nM)
Method in brief: as §1

[11] = system: RARb homodimer (NR concentration 270 nM)
Method in brief: as §1

[12] = system: RARg:RXRa (NR concentration 270 nM, RXRa partner concentration 90 nM)
Method in brief: as §1

[13] = system: RARg homodimer (NR concentration 270 nM)
Method in brief: as §1

[14] = system: RXRa DBDmut IVT, anti-RXR (DBD mutation: RXRa K156A/R161A, NR concentration 90 nM)
Method in brief: as §1

[15] = system: RXRa homodimer (NR concentration 180 nM)
Method in brief: as §1

[16] = system: THRa:RXRa (NR concentration 90 nM, RXRa partner concentration 90 nM)
Method in brief: as §1

[17] = system: THRa homodimer (NR concentration 90 nM)
Method in brief: as §1

[18] = system: VDR:RXRa (NR concentration 270 nM, RXRa partner concentration 90 nM)
Method in brief: as §1

[19] = system: VDR homodimer (NR concentration 270 nM)
Method in brief: as §1

| Sequence | PBM binding z-score [1] | PBM binding z-score [2] | PBM binding z-score [3] | PBM binding z-score [4] | PBM binding z-score [5] | PBM binding z-score [6] | PBM binding z-score [7] | PBM binding z-score [8] | PBM binding z-score [9] | PBM binding z-score [10] | PBM binding z-score [11] | PBM binding z-score [12] | PBM binding z-score [13] | PBM binding z-score [14] | PBM binding z-score [15] | PBM binding z-score [16] | PBM binding z-score [17] | PBM binding z-score [18] | PBM binding z-score [19] |
| --- | --- | --- | --- | --- | --- | --- | --- | --- | --- | --- | --- | --- | --- | --- | --- | --- | --- | --- | --- |
| ACCATTAGTTGAGACGAGGGCAACCGATAGGTTG | 0.237 | 0.503 | 0.491 | -0.276 | 0.403 | 1.5 | 0.41 | 1.48 | -0.14 | 1.18 | 1.3 | 0.676 | 0.629 | 0.383 | 0.669 | 2.63 | 0.525 | 0.755 | 1.04 |
| ACTAGTTGGACAGCTGAGGTCACACACAATTCGG | 0.874 | 1.88 | 0.609 | 0.717 | 1.73 | 4.67 | 1.34 | 4.57 | 1.08 | 3.33 | 4.06 | 3.66 | 3.43 | 1.09 | 3.85 | 4.57 | 4.93 | 3.85 | 2.99 |
| CAAACTACGTCAAAGGTCAAAGTCGAGCCAACCA | 0.954 | 3.98 | 7.78 | 3.09 | 4.03 | 5.6 | 1.77 | 6.64 | 2.88 | 4.73 | 4.68 | 6.1 | 5.88 | 1.66 | 7.92 | 3.5 | 0.927 | 5.02 | 2.36 |
| ATCGAAAGGTCGAAGGTGAGTGTACCCACCCGAA | -0.0432 | 2.32 | 1.7 | 0.661 | 1.79 | 3.07 | 0.136 | 4.01 | -0.116 | 3.86 | 2.58 | 4.02 | 3.37 | 0.847 | 5.11 | 2.3 | 0.0687 | 3.05 | 0.737 |
| AGCGAAAGGTCGTGAGGTGAGTATACAGAAAGGC | 0.425 | 2.63 | 0.478 | 1.08 | 1.38 | 2.81 | 0.0715 | 3.96 | 0.217 | 4.29 | 3.19 | 4.63 | 3.87 | 0.985 | 5.33 | 3.46 | 1.27 | 3.51 | 0.74 |
| CGTCTAAGGTCAATGCTAGGTCAGTGAAAGCATT | 3.81 | 4 | -0.172 | -0.413 | 4.57 | 4.95 | 1.41 | 6.06 | 0.698 | 5.35 | 5.09 | 7.91 | 7.34 | 3.82 | 6.12 | 4.67 | 4.42 | 5.23 | 3.13 |
| TCTGCTAGGTCAACGATGGTCAGCTACTCTGCTA | 4.3 | 4.17 | -0.186 | -0.6 | 0.254 | 1.42 | -0.802 | 1.93 | -0.564 | 4.14 | 3.48 | 4.25 | 5.24 | 0.833 | 2.64 | 3.04 | 0.776 | 1.68 | -0.337 |
| TCTGCTAGGTCAGCGATGGTCAGCTAATCTGCTA | 3.18 | 3.05 | -0.711 | -0.258 | 0.723 | 0.17 | -1.61 | 1.31 | -1.26 | 3.33 | 2.71 | 2.89 | 3.88 | 0.156 | 1.25 | 2.4 | -0.062 | 0.126 | -0.739 |
| ATATGTAGATTACATCCGGGTCATTCAGGCTATG | 1.44 | 2.32 | 1.43 | 1.61 | 1.18 | 2.53 | 1.22 | 2.88 | 0.587 | 1.38 | 2.23 | 1.66 | 1.21 | 1.02 | 2.2 | 3.14 | 2.27 | 3.34 | 2.43 |
| CTAACTAGGTCAAGGACAGTGAATCTCCGCACGC | 8.7 | 8.66 | 2.25 | 1.42 | 3.48 | 1.21 | 0.296 | 1.87 | 0.59 | 4.08 | 3.16 | 3.64 | 4.21 | 1.34 | 2.64 | 3.08 | 2.01 | 1.3 | 0.398 |
| TCTGCTACGTCAGTTGGTCAGCTAACGAGCTGCC | 0.19 | -0.135 | 0.134 | 0.236 | -2.23 | -0.876 | -1.18 | -0.819 | -1.96 | -0.0758 | -0.763 | -0.688 | -0.884 | 0.0505 | -0.761 | -1.71 | -0.995 | -0.996 | -1.44 |
| CACGAAAGGTCGTGCTCAGGTGAGTATACCAAAC | 1.16 | 1.86 | 0.523 | 0.745 | 1.9 | 3.35 | 0.154 | 4.28 | -0.1 | 4.13 | 2.88 | 5.37 | 4.66 | 2.24 | 5.36 | 3.96 | 1.18 | 3.51 | 1.46 |
| TCTTGTAGATCAAATGTTAAGAAAGCCGAAGCCT | 2.21 | 0.573 | 0.744 | 0.647 | 0.284 | 0.199 | 0.012 | 0.519 | 0.868 | -0.134 | -0.797 | -0.173 | -0.241 | 1.15 | 0.176 | -0.551 | -0.39 | 0.366 | -0.522 |
| GCTGCTAGGTCAACTGATGGTCCGCTAAAGCTCG | 4.62 | 3.92 | -0.331 | -0.853 | 0.857 | 0.939 | -0.584 | 2.05 | -0.897 | 4.04 | 3.41 | 4.2 | 5.3 | 1.53 | 2.8 | 2.73 | 1.26 | 1.31 | 0.106 |
| AGTCAAAGTCCAGGACGAGGTAACGTAAAGCACG | -0.362 | -0.000589 | 0.282 | 0.0417 | -0.362 | -0.248 | -0.347 | -0.00617 | -0.392 | 0.916 | 0.381 | 0.451 | 0.688 | -0.0759 | 0.28 | 1.89 | 1.14 | -0.202 | -0.089 |
